Compound activity (PubChem)
AMA1 RON2 block: disrupts binding of P. falciparum AMA1 to RON2. AlphaScreen AMA1-biotinylated RON2 peptide binding. Potency, µM (top dose mostly 58.2 µM), hits mostly inhibitors. 360,000 tested, 0.2% active; further: nearly all actives have a fitted effect of over 45% in size
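AMA1 (3D7) with his tag at 25 nM final met compounds first, then biotinylated RON2 peptide at 25 nM; detection used donor plus acceptor beads, 10 µg/mL apiece, read by AlphaScreen after 30 min at room temperature.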
SARS PLP yeast: SARS-CoV PLP inhibition in yeast. S. cerevisiae expressing SARS-CoV PLpro, growth rescue. Potency, µM (highest dose often 32.9 µM), actives largely listed as activators. 330,000 tested, 0.19% active; calls by dose curve; further: nearly all actives have a fitted effect of over 55% in size
Shiga toxin inh: inhibitors of Shiga toxin in Vero cells; Vero cells, Shiga toxin protein synthesis inhibition reporter; 290,000 tested, 9.2% active; inhibition, % at 38.7 µM; in the data active means inhibition mostly above about 28%, no sharp cut-off; inactive means mostly below about 43%
AmpC inh detg: AmpC beta-lactamase inhibition with detergent present; P00811; AmpC hydrolysis of nitrocefin, absorbance 480 nm, 0.01% Triton; 370,000 tested, 0.041% active; Potency, µM (top dose mostly 114 µM), most hits filed as inhibitors; AID 485294; further: nearly all actives have a fitted effect of over 25% in size
Target sequence (P00811 whole entry, looked up): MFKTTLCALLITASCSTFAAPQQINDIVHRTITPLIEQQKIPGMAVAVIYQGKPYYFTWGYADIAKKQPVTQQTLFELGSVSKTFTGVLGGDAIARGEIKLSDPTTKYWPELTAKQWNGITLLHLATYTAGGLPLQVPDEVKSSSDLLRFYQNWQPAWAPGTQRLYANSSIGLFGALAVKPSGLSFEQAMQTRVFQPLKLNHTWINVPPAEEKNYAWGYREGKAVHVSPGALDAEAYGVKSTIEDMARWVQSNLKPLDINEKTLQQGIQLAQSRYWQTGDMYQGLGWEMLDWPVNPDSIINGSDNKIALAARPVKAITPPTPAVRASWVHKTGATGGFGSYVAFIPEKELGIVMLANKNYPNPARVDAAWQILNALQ
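AmpC (5.3 nM in the dispensed reagent) in 20 mM phosphate pH 7.0 with 0.01% (detergent screen) or 0.0001% Triton X-100 was preincubated with compounds for 15 min at room temperature. Nitrocefin was then added from an 800 uM solution, and hydrolysis was followed at 480 nm.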
Cycloheximide cs: counter-screen hit for Shiga toxin inhibitors, cycloheximide | 300,000 tested, 12% active | cell reporter, cycloheximide protein synthesis inhibition counterscreen | AID 2314 | max response, %; in the data active means max response mostly above about 13%, no sharp cut-off; inactive means mostly below about 14%; further: read at 38.3 µM for the half of the compounds with a filed dose
AmpC inh no detg: AmpC beta-lactamase inhibition without detergent. AmpC nitrocefin hydrolysis, absorbance 480 nm, 0.0001% Triton. 330,000 tested, 0.52% active. Potency, µM (top dose mostly 57.1 µM), hits mostly inhibitors. P00811; further: nearly all actives have a fitted effect of over 20% in size
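20 mM phosphate pH 7.0 + 0.01% (detergent screen) or 0.0001% Triton X-100; 5.3 nM AmpC reagent; cpd preinc 15 min RT; nitrocefin (800 uM stock) to start; A480 q20 s × 4 min; Activity was normalised to no-enzyme and no-compound control wells.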
Hits are given with their value; n = inactive; u = inconclusive; x = no result given; ! = a repeat was not active; [ ] = dose if it differs, or a comment. Shown is part of a subset that was picked to be rich in hits. Unless noted, the call rests on the fitted dose curve; in most records, active means well fitted curve in the direction sought with a large enough effect; inconclusive means small, poorly fitted or top-dose-only effect, or another doubt; inactive means no such curve, though single readings can be large; an effect the other way counts as inactive or inconclusive.

SMILES	AMA1 RON2 block	SARS PLP yeast	Shiga toxin inh	AmpC inh detg	Cycloheximide cs	AmpC inh no detg
COc1ccc(CCNC(=O)C(=O)NCCCN2CCOCC2)cc1	n	n	n	n	n	n
CCCc1nnc(NC(=O)CCC(=O)N2CCN(S(=O)(=O)c3ccc(C)cc3)CC2)s1	n	n	53	n	n	n
COc1cccc(-c2nn3c(=O)cc(CN4CCN(C(=O)/C=C/c5ccccc5)CC4)nc3s2)c1	x	x	x	n	x	x
CC1CCCN(C(C(=O)NC2CCCCC2)c2cc3c(cc2[N+](=O)[O-])OCO3)C1 (centres undefined)	n	n	108.4	n	53.0	n
Cn1c(N)c(C(=O)COC(=O)C2=COCCO2)c(=O)n(C)c1=O	n	n	n	u	n	n
CCc1cccc(NC(=O)Cn2c(=O)n(CC3CCC(C(=O)NCCc4ccccc4)CC3)c(=O)c3ccccc32)c1 (centres undefined)	x	x	x	n	x	x
Fc1cccc(Cc2noc(CN3CCCCC3c3ccccn3)n2)c1 (centres undefined)	n	n	n	n	35	n
CC(C)(C)OC(=O)[C@H](Cc1ccccc1)NC(=O)c1nc[nH]c1C(=O)NCc1ccccc1	n	n	n	n	n	n
CCOC(=O)Cc1csc(N/N=C\c2ccc(N(C)C)cc2)n1	n	n	63.7	n	24.0	n
Cc1cc(C)c(S(=O)(=O)Nc2ccc(N(C)C)cc2)c(C)c1-n1cnnn1	n	n	76	n	43	n
O=C(CCn1cnc2ccccc21)N/N=C/c1ccc(O)cc1	n	n	n	u	n	n
O=C(OCC(=O)N1CCCC1)c1cc(F)c(F)cc1Cl	n	n	n	n	n	n
Cc1ccccc1C(=O)Nc1nnc(SC(C)C)s1	n	n	n	n	30	n
CCOc1ccc(C2=C(C(C)=O)Sc3nnc(C)n3N2C(C)=O)cc1	x	x	n	n	20	x
Oc1ccc(CCN2CCCCC2)cc1	n	x	x	x	x	x
CCCN(CCC)CCCNC(=O)C1CCN(S(=O)(=O)c2cccc3nsnc23)CC1	n	n	n	n	n	n
O=C(Nc1ccc(N2C(=O)C3CCCCC3C2=O)cc1Cl)c1cccs1 (centres undefined)	n	n	n	n	18	n
COc1cc(C2CC(=O)Oc3c(C(CCN4CCOCC4)c4ccc(N(C)C)cc4)c(OC)cc(OC)c32)cc(OC)c1OC (centres undefined)	u	n	n	n	n	n
CN(C)c1ccc(C=NNC(=S)Nc2ccc(F)cc2)cc1	n	x	x	x	x	x
c1ccc(Oc2cccc(OCCn3cncn3)c2)cc1	n	n	n	n	n	n
Cc1csc(SCC(=O)Nc2nc3ccccc3s2)n1	n	n	65.1	u	32.1	n
O=C(NCCN1CCOCC1)c1cc(-c2cccc(Cl)c2)on1	n	n	n	n	n	n
Cc1oc2ncn(CC(C)C)c(=O)c2c1C(=O)NCCc1ccccc1	x	x	x	n	x	x
O=C(Nc1ccc2c(c1)OCO2)C1COc2ccccc2O1 (centres undefined)	n	n	107	n	36	n
COc1ccccc1NC(=O)/C(=N/OCc1ccc(F)cc1)C(C)=O	n	n	n	n	n	n
SMILES	AMA1 RON2 block	SARS PLP yeast	Shiga toxin inh	AmpC inh detg	Cycloheximide cs	AmpC inh no detg
O=C(Nc1cccc(S(=O)(=O)Nc2ccc(Cl)cc2)c1)c1cc2c(s1)CCCC2	n	n	n	n	n	n
COc1ccc(/C=C2\Cc3ccccc3C2=O)cc1OC	n	n	75	n	28	n
O=C(COC(=O)c1c(F)cccc1F)c1ccc[nH]1	n	n	81.5	n	37.7	n
Cc1cc(C)nc(-n2nc(C)c3c(C(=O)O)cc(-c4cccc(Br)c4)nc32)n1	n	n	n	n	n	n
O=C(NC1CC1)c1ccc(F)cc1Cl	n	n	n	n	n	n
Cc1ccsc1/C=N/NS(=O)(=O)c1ccc([N+](=O)[O-])cc1	n	n	n	n	48	n
O=C(CSc1nnc(NC(=O)c2ccc3c(c2)OCO3)s1)NCc1ccco1	n	n	n	n	23	n
Cc1ccc(NC(=S)NNC(=O)c2ccco2)cc1	n	n	65.5	n	30.7	u
COc1cc(CNCc2cccnc2)ccc1OCC(=O)NC(C)(C)C	n	n	n	n	n	n
CC1CCCCN1C(=O)c1ccccc1NC(=O)c1ccco1 (centres undefined)	n	n	n	n	n	n
O=C(Cn1cc(SCc2ccccc2Cl)c2ccccc21)N1CCOCC1	n	n	n	n	n	n
Cc1ccc(C(=O)NC2CCCCC2)cc1S(=O)(=O)N1CCCC1	n	n	40.3	u	35.4	n
O=C(N1CCOCC1)n1nnc2ccccc21	n	n	n	45µM	n	13µM
CCc1ccc(NC(=O)CO/N=C(\C)c2cc3ccccc3o2)cc1	n	n	n	n	n	n
CCN(C(=O)c1cc2c(=O)n3ccccc3nc2s1)C1CCCCC1	n	n	44	n	n	n
NS(=O)(=O)c1ccc(N=NN2CCCCC2)cc1	n	n	56	n	52	n
CCn1c2ccccc2c2cc(NC(=O)c3ccc(C)c([N+](=O)[O-])c3)ccc21	n	n	n	u	n	n
O=C(CSCC(=O)N1CCCCC1)Nc1nc(-c2ccc(Cl)s2)cs1	n	n	n	n	16	n
COc1ccccc1C1C=C(c2ccc(C)cc2)Nc2nnnn21 (centres undefined)	n	n	n	n	n	n
O=c1cc(-c2ccccc2Cl)oc2c(Br)ccc(O)c12	n	n	78	u	31	n
CC(c1ccco1)N(C(=O)c1ccc(Cl)s1)c1ccccn1 (centres undefined)	n	n	42.8	n	18.6	n
O=C(CSc1ncccc1C(=O)O)NCc1ccc(F)cc1	n	n	n	n	n	n
Cc1ccc(C(=O)N2CCCC(Nc3ccc(F)c(F)c3)C2)cn1 (centres undefined)	n	n	n	u	n	n
Cc1cc(C)nc(SCc2cn3c(C)cccc3n2)n1	n	n	n	n	n	n
COc1cccc(NC(=S)NC(=O)/C=C/c2ccco2)c1	n	n	58	n	31	n
SMILES	AMA1 RON2 block	SARS PLP yeast	Shiga toxin inh	AmpC inh detg	Cycloheximide cs	AmpC inh no detg
COc1ccc(/C=C2\SC(=O)N(CC(=O)NC3C=CS(=O)(=O)C3)C2=O)cc1 (centres undefined)	n	n	n	n	n	n
COc1cccc(-c2nnn(CCC(=O)O)n2)c1	n	n	n	n	n	n
O=C(Oc1cccc(NC(=O)c2cccs2)c1)c1cccc(S(=O)(=O)N2CCCC2)c1	n	n	n	n	14	n
Nc1cc(N)nc(SCC(=O)c2ccccc2)n1	n	n	n	n	40.0	n
O=C(N/N=C/c1ccc(O)cc1O)c1ccncc1	n	n	n	n	n	n
COc1cc(/C=N/Nc2ccc(C(F)(F)F)cn2)cc(OC)c1O	n	n	n	n	n	n
CCOC(=O)c1cc(-c2csc(COc3ccccc3Cl)n2)on1	n	n	n	n	n	n
COc1ccc(-c2coc3cc(OC4OC(CO)C(O)C(O)C4O)cc(O)c3c2=O)cc1 (centres undefined)	n	n	x	n	x	n
Cc1ccn2c(C(=O)CSc3ccccc3Cl)c(C)nc2c1	n	n	n	n	n	0.32µM
